This is an account of results in PubChem BioAssay (NCI).

Experiment [1] in a line: NCI Yeast Anticancer Drug Screen. Data for the rad50 strain (AID 155).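 Further: 0% = growth of vehicle-only cultures of the same strain.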 As to conditions: S. cerevisiae rad50 strain growth inhibition, hits give high values. In a few lines:
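A DNA repair-deficient yeast mutant serves as the test organism; compound-induced growth inhibition is calculated against vehicle-treated cells.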

Experiment [2] can be described thus: NCI Yeast Anticancer Drug Screen. Data for the mec2-1 strain (AID 157). As to conditions: S. cerevisiae mec2-1 strain, hits give high values. In a few lines: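 Growth inhibition is read against vehicle-treated controls after compound exposure of the mec2-1 yeast strain, which is defective in DNA damage repair or cell cycle control.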
Experiment [3] can be described thus: NCI Yeast Anticancer Drug Screen. Data for the sgs1 mgt1 strain (AID 161).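 Further: 0% = growth of cultures given vehicle only.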 Particulars: S. cerevisiae sgs1 mgt1 strain, hits give high values. In a few lines: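 Percent growth inhibition was derived by comparing compound-exposed mutant yeast with vehicle-exposed cultures. The strain carries alterations in DNA damage repair.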
Experiment [4] in a line: NCI Yeast Anticancer Drug Screen. Data for the cln2 rad14 strain (AID 165).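 Further: 0% = growth equal to vehicle treated cultures.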 Particulars: S. cerevisiae cln2 rad14 strain, hits give high values. In a few lines:
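Growth inhibition, relative to vehicle-treated controls, is the read-out. The test organism is a yeast strain with defined genetic alterations, cln2 rad14.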

Experiment [5] can be described thus: NCI Yeast Anticancer Drug Screen. Data for the bub3 strain (AID 167). Particulars: S. cerevisiae bub3 mutant strain, hits give high values. In a few lines: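 Inhibition values come from growth of compound-treated mutant yeast normalised to vehicle-treated controls.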
Experiment [6] is described as follows: NCI Yeast Anticancer Drug Screen. Data for the mlh1 rad18 strain (AID 175). Particulars: S. cerevisiae mlh1 rad18 strain growth inhibition, hits give high values. Summed up:
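Cells of a genetically altered yeast strain, deficient in DNA damage repair, were treated with compound. Their growth was then compared with that of vehicle-treated cultures to give inhibition.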

The mark [7] stands for this setting: at 5.0 µM (retest, dose inferred, filed as 0.5).
[8] abbreviates: at 50.0 µM (retest, dose inferred, filed as 5.0).

The panel holds about 79,000 compounds, 15% with a hit somewhere; the sample as a whole holds those more often. Unmarked numbers belong to inactive results. Activity calls are given as the source filed them. No stated cut-off is given here; in the data, active means growth inhibition above about 70%; inactive means the rest.

For `COc1ccc(-c2nc3c(C(=O)NCCN(C)C)cccc3c3ccccc23)cc1`, the growth inhibition was 14% in experiment [1] (setting [7]); 42% in experiment [1] (setting [8]); 70.5% (active) in experiment [1] (at 50.0 µM); 17% in experiment [2] (setting [7]); 9% in experiment [2] (setting [8]); 56% in experiment [2] (at 50.0 µM). Besides, the growth inhibition was -12% in experiment [3] (setting [7]); 55% in experiment [3] (setting [8]); 13.9% in experiment [3] (at 50.0 µM); 3% in experiment [4] (setting [7]); 37% in experiment [4] (setting [8]); 0.85% in experiment [4] (at 50.0 µM). For the same molecule, the growth inhibition in experiment [5] (setting [7]) is 8%; in experiment [5] (setting [8]), 54%; in experiment [5] (at 50.0 µM), -15.3%; in experiment [6] (setting [7]), 10%; in experiment [6] (setting [8]), 37%; in experiment [6] (at 50.0 µM), 89.5% (active).
For `O=C1CSC(c2ccc([N+](=O)[O-])cc2)N1c1ccc(-c2ccc(-n3c(-c4ccccc4)nc4ccccc4c3=O)cc2)cc1` (stereo not given), the growth inhibition was -1% in experiment [1] (setting [7]); 91% (active) in experiment [1] (setting [8]); 85.2% (active) in experiment [1] (at 50.0 µM); 13% in experiment [2] (setting [7]); 79% (active) in experiment [2] (setting [8]); 84.4% (active) in experiment [2] (at 50.0 µM). In addition, the growth inhibition in experiment [3] (setting [7]) was 14%; in experiment [3] (setting [8]) it was 93% (active); in experiment [3] (at 50.0 µM), 94% (active); in experiment [4] (setting [7]) it was 31%; in experiment [4] (setting [8]) it was 75% (active); in experiment [4] (at 50.0 µM), 72.5% (active). In addition, the growth inhibition in experiment [5] (setting [7]) is -14%; in experiment [5] (setting [8]), 95% (active); in experiment [5] (at 50.0 µM), 95.2% (active); in experiment [6] (setting [7]), 19%; in experiment [6] (setting [8]), 96% (active); in experiment [6] (at 50.0 µM), 94.8% (active).
Turning to `OCC(O)C(O)C(O)/C=N\Nc1ccccc1` (stereo not given), the growth inhibition in experiment [1] (setting [7]) is 9%; in experiment [1] (setting [8]), 19%; in experiment [1] (at 50.0 µM), 49.6%; in experiment [2] (setting [7]) it was -3%; in experiment [2] (setting [8]) it was -6%; in experiment [2] (at 50.0 µM), 44.4%. Moreover, the growth inhibition in experiment [3] (setting [7]) is -5%; in experiment [3] (setting [8]), 15%; in experiment [3] (at 50.0 µM), 39.5%; in experiment [4] (setting [7]) it was -3%; in experiment [4] (setting [8]), -7%; in experiment [4] (at 50.0 µM) it was 43%. Further, the growth inhibition in experiment [5] (setting [7]) is 1%; in experiment [5] (setting [8]), 31%; in experiment [5] (at 50.0 µM) it was 51.5%; in experiment [6] (setting [7]), 16%; in experiment [6] (setting [8]), 42%; in experiment [6] (at 50.0 µM), 18.1%.
Consider `COc1ccc(C2c3cc4c(cc3OC(O)(CO)C2C(=O)O)OCO4)cc1` (stereo not given) (tested in a mixture with another compound), for which the growth inhibition in experiment [1] (setting [7]) was -6%; in experiment [1] (setting [8]) it was 86% (active); in experiment [1] (at 50.0 µM) it was 53.5%; in experiment [2] (setting [7]), -11%; in experiment [2] (setting [8]), 75% (active); in experiment [2] (at 50.0 µM), 81.3% (active). The growth inhibition was -6% in experiment [3] (setting [7]); 40% in experiment [3] (setting [8]); 27.8% in experiment [3] (at 50.0 µM); -6% in experiment [4] (setting [7]); 90% (active) in experiment [4] (setting [8]); 37% in experiment [4] (at 50.0 µM). In addition, the growth inhibition in experiment [5] (setting [7]) was -18%; in experiment [5] (setting [8]), 95% (active); in experiment [5] (at 50.0 µM), 87% (active); in experiment [6] (setting [7]), -8%; in experiment [6] (setting [8]) it was 89% (active); in experiment [6] (at 50.0 µM) it was 81.8% (active).
As to `CNC(=O)OC1/C(C)=C\C(C)C(O)C(OC)CC(C)CC2=C(OC)C(=O)C=C(C2=O)N(C)C(=O)/C(C)=C/C=C\C1OC` (stereo not given), the growth inhibition is -24% in experiment [1] (setting [7]); 25% in experiment [1] (setting [8]); 65% in experiment [1] (at 50.0 µM); -28% in experiment [2] (setting [7]); 70% (active) in experiment [2] (setting [8]); 83.8% (active) in experiment [2] (at 50.0 µM). Further, the growth inhibition in experiment [3] (setting [7]) is -22%; in experiment [3] (setting [8]) it was 39%; in experiment [3] (at 50.0 µM), 65.8%; in experiment [4] (setting [7]), 8%; in experiment [4] (setting [8]) it was 68%; in experiment [4] (at 50.0 µM), 50%. The growth inhibition was 9% in experiment [5] (setting [7]); 80% (active) in experiment [5] (setting [8]); 73.6% (active) in experiment [5] (at 50.0 µM); -3% in experiment [6] (setting [7]); 68% in experiment [6] (setting [8]); 51% in experiment [6] (at 50.0 µM).
On to `CCCN(CCC)CCNc1ccc(C)c2sc3ccccc3c(=O)c12`, for which the growth inhibition in experiment [1] (setting [7]) was 19%; in experiment [1] (setting [8]) it was 99% (active); in experiment [1] (at 50.0 µM) it was 99.7% (active); in experiment [2] (setting [7]), 4%; in experiment [2] (setting [8]) it was 100% (active); in experiment [2] (at 50.0 µM), 99.7% (active). Further, the growth inhibition in experiment [3] (setting [7]) was 42%; in experiment [3] (setting [8]), 100% (active); in experiment [3] (at 50.0 µM) it was 99.5% (active); in experiment [4] (setting [7]), 19%; in experiment [4] (setting [8]), 99% (active); in experiment [4] (at 50.0 µM) it was 99.5% (active). Moreover, the growth inhibition is 35% in experiment [5] (setting [7]); 99% (active) in experiment [5] (setting [8]); 99.4% (active) in experiment [5] (at 50.0 µM); 31% in experiment [6] (setting [7]); 99% (active) in experiment [6] (setting [8]); 99.5% (active) in experiment [6] (at 50.0 µM).
In the case of `c1ccc([P+](c2ccccc2)(c2ccccc2)C2CCCC2)cc1`, the growth inhibition was -18% in experiment [1] (setting [7]); 7% in experiment [1] (setting [8]); 96.8% (active) in experiment [1] (at 50.0 µM); -13% in experiment [2] (setting [7]); 15% in experiment [2] (setting [8]); 97.5% (active) in experiment [2] (at 50.0 µM). Besides, the growth inhibition in experiment [3] (setting [7]) was -13%; in experiment [3] (setting [8]), 40%; in experiment [3] (at 50.0 µM), 97.6% (active); in experiment [4] (setting [7]), -3%; in experiment [4] (setting [8]), -1%; in experiment [4] (at 50.0 µM) it was 98.3% (active). Also, the growth inhibition is 0% in experiment [5] (setting [7]); -1% in experiment [5] (setting [8]); 95.5% (active) in experiment [5] (at 50.0 µM); 11% in experiment [6] (setting [7]); 32% in experiment [6] (setting [8]); 98.5% (active) in experiment [6] (at 50.0 µM).
For the molecule `O=C1C=CC(=O)N1c1ccc(-c2nc3ccccc3o2)cc1`, the growth inhibition in experiment [1] (setting [7]) was 66%; in experiment [1] (setting [8]), 92% (active); in experiment [1] (at 50.0 µM), 86.2% (active); in experiment [2] (setting [7]), 70% (active); in experiment [2] (setting [8]), 91% (active); in experiment [2] (at 50.0 µM), 88.9% (active). The growth inhibition in experiment [3] (setting [7]) was 100% (active); in experiment [3] (setting [8]), 96% (active); in experiment [3] (at 50.0 µM), 91.5% (active); in experiment [4] (setting [7]) it was 81% (active); in experiment [4] (setting [8]) it was 96% (active); in experiment [4] (at 50.0 µM), 88% (active). Moreover, the growth inhibition in experiment [5] (setting [7]) was 100% (active); in experiment [5] (setting [8]), 87% (active); in experiment [5] (at 50.0 µM), 88.5% (active); in experiment [6] (setting [7]), 82% (active); in experiment [6] (setting [8]) it was 90% (active); in experiment [6] (at 50.0 µM), 90% (active).
On to `Nc1ccc2ccccc2c1N=Nc1ccccc1`, for which the growth inhibition in experiment [1] (setting [7]) is 6%; in experiment [1] (setting [8]), 97% (active); in experiment [1] (at 50.0 µM), 98.3% (active); in experiment [2] (setting [7]), 0%; in experiment [2] (setting [8]) it was 99% (active); in experiment [2] (at 50.0 µM), 99% (active). Besides, the growth inhibition was 3% in experiment [3] (setting [7]); 98% (active) in experiment [3] (setting [8]); 99.1% (active) in experiment [3] (at 50.0 µM); -8% in experiment [4] (setting [7]); 96% (active) in experiment [4] (setting [8]); 96.6% (active) in experiment [4] (at 50.0 µM). In addition, the growth inhibition in experiment [5] (setting [7]) was 0%; in experiment [5] (setting [8]) it was 98% (active); in experiment [5] (at 50.0 µM), 98.5% (active); in experiment [6] (setting [7]), 2%; in experiment [6] (setting [8]), 92% (active); in experiment [6] (at 50.0 µM), 97.6% (active).
As for `CC1=C(C(=O)OCCc2ccc([N+](=O)[O-])cc2)C(c2ccccc2[N+](=O)[O-])C(C(=O)OC(C)C)=C(C)N1` (stereo not given), the growth inhibition in experiment [1] (setting [7]) is 12%; in experiment [1] (setting [8]), 93% (active); in experiment [1] (at 50.0 µM), 69.6%; in experiment [2] (setting [7]), 13%; in experiment [2] (setting [8]) it was 94% (active); in experiment [2] (at 50.0 µM) it was 74.3% (active). The growth inhibition is 1% in experiment [3] (setting [7]); 87% (active) in experiment [3] (setting [8]); 75.7% (active) in experiment [3] (at 50.0 µM); 0% in experiment [4] (setting [7]); 80% (active) in experiment [4] (setting [8]); 68.4% in experiment [4] (at 50.0 µM). Further, the growth inhibition in experiment [5] (setting [7]) was 4%; in experiment [5] (setting [8]), 89% (active); in experiment [5] (at 50.0 µM), 74.6% (active); in experiment [6] (setting [7]) it was 10%; in experiment [6] (setting [8]), 94% (active); in experiment [6] (at 50.0 µM) it was 68%.
